Source: the supplement of paper PMC10849652
Of roughly 8,800 targets only a part is listed; those with a hit were picked by preference. About 0.5% of all pairs of compound and target were hits. Values without a mark were called inactive.

Key:
Assay in all cases: log2 fold change, soluble protein after heating vs DMSO (PISA); higher = thermal stabilisation; K562 lysate, 10 uM; active = over 0.2 and 3.5 SD of the protein, either way, in both replicates (recomputed)
[1] = compound: CN1CC[C@H](c2c(O)cc(O)c3c(=O)cc(-c4ccccc4Cl)oc23)[C@H](O)C1 [alvocidib]
Procedure, shortened: (§1)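 K562 pellets were dounce-homogenised in PBS pH 7.4 containing 1 mM MgCl2, and the crude extract, at 1 mg/mL protein, was exposed to 10 μM compound for 30 min. Aliquots were heated for 3 min across 48°C-58°C, pooled, brought to 0.5% NP-40 at 4°C and spun at 21,000xg for 90 min, with the supernatant taken as soluble protein. TMTpro 16plex LC-MS/MS with equalised channel sums quantified that protein. Values are log-two fold changes in thermal stability relative to solvent controls, taken from duplicates.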

[2] = compound: CN1CCc2c(c3ccccc3n2Cc2ccc(C(=O)NO)cc2)C1 [Tubastatin A]
Procedure, shortened: as §1

[3] = compound: CNC(=O)C1=CC=CC=C1NC2=NC(=NC=C2Cl)NC3=C(C=C(C=C3)N4CCOCC4)OC
Procedure, shortened: as §1

[4] = compound: CNC(=O)c1ccc(Nc2ncc(C(F)(F)F)c(NCc3nccnc3N(C)S(C)(=O)=O)n2)cc1 [defactinib]
Procedure, shortened: as §1

[5] = compound: CNc1nc(-c2ccc3c(N)n[nH]c3c2)cc(N2C[C@@H](C(=O)NC3CCCCC3)CC[C@H]2C)n1
Procedure, shortened: as §1

[6] = compound: COC(=O)N[C@@H](C)CNc1nccc(-c2cn(C(C)C)nc2-c2cc(Cl)cc(NS(C)(=O)=O)c2F)n1 [encorafenib]
Procedure, shortened: as §1

[7] = compound: COC(=O)[C@H](CCSC)NC(=O)C1=C(C=C(C=C1)NC[C@H](CS)N)C2=CC=CC=C2
Procedure, shortened: as §1

[8] = compound: COc1cc(Nc2ncc3c(n2)-c2ccc(Cl)cc2C(c2c(F)cccc2OC)=NC3)ccc1C(=O)O [alisertib]
Procedure, shortened: as §1

[9] = compound: COc1cc2nc(-c3cc(F)ccc3O)nc(N[C@@H]3CNC[C@H]3C(C)(C)O)c2cc1OC
Procedure, shortened: as §1

[10] = compound: COc1cc2ncnc(Nc3ccc(F)c(Cl)c3)c2cc1OCCCN1CCOCC1 [gefitinib]
Procedure, shortened: as §1

Sequence of UniProt O75843 (O75843 whole entry, looked up): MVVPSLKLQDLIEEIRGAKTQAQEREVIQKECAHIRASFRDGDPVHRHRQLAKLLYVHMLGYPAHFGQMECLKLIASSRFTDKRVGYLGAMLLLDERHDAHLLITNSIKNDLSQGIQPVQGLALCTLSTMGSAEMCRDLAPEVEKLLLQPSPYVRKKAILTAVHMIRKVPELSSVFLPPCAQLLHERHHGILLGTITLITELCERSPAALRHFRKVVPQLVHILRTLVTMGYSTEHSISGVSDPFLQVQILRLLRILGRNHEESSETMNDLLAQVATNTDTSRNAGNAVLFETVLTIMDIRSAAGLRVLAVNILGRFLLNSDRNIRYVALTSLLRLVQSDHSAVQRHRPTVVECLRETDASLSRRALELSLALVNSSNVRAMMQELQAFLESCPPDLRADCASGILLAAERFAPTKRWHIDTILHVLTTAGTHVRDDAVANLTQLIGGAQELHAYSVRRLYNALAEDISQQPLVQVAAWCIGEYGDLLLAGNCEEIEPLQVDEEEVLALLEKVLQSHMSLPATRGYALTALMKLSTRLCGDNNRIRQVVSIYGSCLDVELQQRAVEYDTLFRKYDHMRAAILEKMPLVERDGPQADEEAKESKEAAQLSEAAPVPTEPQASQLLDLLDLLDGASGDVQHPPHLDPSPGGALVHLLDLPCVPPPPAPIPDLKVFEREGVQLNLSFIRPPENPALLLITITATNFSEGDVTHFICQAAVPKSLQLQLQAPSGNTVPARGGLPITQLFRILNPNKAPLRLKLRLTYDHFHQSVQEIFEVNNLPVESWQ
Sequence of UniProt P35573 (P35573 whole entry, looked up): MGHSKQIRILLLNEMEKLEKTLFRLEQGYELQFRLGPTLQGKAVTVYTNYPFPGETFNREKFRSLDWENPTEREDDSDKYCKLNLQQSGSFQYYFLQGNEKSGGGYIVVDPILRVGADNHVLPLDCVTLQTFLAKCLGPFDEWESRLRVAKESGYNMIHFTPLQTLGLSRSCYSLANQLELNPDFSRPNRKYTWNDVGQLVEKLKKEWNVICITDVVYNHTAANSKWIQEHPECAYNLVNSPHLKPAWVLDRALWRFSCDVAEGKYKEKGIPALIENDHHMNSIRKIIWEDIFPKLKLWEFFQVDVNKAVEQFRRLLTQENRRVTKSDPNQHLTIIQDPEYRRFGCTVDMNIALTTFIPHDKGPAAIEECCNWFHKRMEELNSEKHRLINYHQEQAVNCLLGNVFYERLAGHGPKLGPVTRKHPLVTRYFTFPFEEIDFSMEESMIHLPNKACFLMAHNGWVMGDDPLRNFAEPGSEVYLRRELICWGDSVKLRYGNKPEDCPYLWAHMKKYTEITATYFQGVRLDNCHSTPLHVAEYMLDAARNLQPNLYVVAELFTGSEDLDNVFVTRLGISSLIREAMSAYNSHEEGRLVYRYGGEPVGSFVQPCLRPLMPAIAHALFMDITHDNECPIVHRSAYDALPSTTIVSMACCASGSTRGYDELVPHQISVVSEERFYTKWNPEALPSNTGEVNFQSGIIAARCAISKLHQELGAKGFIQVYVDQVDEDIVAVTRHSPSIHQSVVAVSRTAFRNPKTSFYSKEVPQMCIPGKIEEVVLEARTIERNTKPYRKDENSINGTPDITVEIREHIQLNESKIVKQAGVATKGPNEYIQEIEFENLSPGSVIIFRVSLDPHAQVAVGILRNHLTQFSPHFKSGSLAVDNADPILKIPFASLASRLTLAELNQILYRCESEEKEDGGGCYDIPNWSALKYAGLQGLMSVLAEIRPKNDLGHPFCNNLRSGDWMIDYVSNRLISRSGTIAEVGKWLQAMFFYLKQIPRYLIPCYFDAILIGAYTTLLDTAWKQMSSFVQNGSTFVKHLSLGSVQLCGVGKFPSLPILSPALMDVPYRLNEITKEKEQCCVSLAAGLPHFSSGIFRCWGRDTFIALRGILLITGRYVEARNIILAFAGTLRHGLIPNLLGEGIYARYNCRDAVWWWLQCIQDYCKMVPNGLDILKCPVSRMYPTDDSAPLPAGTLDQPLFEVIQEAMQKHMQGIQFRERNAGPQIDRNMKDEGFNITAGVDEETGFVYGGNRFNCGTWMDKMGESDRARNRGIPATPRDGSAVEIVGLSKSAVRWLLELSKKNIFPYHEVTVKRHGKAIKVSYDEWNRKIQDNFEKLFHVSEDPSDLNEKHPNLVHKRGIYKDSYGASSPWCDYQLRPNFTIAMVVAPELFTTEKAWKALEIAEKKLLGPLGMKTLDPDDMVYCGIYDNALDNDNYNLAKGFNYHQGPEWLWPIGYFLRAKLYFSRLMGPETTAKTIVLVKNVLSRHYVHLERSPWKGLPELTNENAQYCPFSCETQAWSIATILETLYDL
Sequence of UniProt Q12904 (Q12904 whole entry, looked up): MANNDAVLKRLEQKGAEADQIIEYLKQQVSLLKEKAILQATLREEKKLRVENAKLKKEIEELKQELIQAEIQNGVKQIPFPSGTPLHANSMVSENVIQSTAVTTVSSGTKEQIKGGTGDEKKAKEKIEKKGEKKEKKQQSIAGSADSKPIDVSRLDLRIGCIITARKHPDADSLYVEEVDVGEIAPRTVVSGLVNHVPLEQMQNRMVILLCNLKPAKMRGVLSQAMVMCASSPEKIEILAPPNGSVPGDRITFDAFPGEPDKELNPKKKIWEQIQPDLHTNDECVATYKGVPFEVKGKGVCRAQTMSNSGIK
Sequence of UniProt Q9NUQ8 (Q9NUQ8 whole entry, looked up): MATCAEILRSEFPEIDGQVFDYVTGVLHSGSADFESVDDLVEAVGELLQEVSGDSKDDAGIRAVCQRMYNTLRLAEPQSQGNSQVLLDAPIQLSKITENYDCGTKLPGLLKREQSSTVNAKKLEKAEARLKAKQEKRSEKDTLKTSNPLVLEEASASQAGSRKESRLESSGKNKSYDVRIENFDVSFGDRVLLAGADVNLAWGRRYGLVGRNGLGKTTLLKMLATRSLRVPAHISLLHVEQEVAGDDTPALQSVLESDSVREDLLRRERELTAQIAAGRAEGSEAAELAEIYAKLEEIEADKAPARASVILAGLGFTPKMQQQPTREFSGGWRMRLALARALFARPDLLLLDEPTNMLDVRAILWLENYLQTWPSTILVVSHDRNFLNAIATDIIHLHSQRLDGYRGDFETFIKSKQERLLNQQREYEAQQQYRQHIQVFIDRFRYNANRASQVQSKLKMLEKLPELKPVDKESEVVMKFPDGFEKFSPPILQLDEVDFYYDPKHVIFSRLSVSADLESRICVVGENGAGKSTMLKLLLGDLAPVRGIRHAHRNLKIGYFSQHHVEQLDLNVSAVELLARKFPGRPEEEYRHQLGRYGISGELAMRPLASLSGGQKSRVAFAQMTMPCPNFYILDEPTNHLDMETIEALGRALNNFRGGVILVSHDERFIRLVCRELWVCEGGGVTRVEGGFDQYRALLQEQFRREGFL
Sequence of UniProt Q8NB46 (Q8NB46 whole entry, looked up): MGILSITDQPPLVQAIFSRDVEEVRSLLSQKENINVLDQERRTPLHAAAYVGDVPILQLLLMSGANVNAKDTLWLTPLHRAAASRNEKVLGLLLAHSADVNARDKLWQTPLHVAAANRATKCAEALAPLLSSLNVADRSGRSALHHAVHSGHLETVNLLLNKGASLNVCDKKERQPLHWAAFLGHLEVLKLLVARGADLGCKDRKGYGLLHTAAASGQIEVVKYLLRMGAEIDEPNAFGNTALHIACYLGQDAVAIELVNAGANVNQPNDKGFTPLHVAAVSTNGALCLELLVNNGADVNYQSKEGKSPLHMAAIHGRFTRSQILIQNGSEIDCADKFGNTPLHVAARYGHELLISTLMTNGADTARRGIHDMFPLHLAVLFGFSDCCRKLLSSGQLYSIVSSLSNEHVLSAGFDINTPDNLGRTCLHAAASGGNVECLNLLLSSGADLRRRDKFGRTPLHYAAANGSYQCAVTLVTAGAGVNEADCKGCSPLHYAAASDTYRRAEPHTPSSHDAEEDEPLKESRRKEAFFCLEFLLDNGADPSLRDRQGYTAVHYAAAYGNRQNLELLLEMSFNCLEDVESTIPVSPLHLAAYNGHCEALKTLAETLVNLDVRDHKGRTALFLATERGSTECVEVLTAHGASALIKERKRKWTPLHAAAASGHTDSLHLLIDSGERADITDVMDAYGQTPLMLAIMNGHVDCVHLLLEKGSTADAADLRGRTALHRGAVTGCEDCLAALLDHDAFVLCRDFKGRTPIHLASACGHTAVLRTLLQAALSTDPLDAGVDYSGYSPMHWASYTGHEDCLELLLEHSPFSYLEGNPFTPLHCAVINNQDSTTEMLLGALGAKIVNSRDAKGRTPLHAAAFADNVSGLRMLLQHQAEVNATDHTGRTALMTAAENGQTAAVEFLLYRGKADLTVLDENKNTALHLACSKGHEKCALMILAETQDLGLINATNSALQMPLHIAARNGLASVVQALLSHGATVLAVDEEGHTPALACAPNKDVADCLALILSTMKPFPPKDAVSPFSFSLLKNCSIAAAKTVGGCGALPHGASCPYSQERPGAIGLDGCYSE
Sequence of UniProt P24752 (P24752 whole entry, looked up): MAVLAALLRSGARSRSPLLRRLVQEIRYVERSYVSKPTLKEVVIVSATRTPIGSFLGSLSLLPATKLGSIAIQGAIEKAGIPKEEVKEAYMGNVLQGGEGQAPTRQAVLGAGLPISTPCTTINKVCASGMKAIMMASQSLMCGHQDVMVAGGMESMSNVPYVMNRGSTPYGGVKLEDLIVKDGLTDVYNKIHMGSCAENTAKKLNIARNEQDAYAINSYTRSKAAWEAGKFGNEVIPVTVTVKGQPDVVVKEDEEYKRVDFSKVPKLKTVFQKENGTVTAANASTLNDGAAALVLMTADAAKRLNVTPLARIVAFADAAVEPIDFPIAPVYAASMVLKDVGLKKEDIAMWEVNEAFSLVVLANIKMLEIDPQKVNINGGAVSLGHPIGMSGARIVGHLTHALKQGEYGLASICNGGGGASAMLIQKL
Sequence of UniProt Q96BM9 (Q96BM9 whole entry, looked up): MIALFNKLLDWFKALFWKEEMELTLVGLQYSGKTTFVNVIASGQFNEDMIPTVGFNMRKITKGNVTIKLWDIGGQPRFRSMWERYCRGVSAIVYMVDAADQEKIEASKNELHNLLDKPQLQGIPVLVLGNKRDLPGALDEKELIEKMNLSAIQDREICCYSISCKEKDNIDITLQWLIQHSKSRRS

| Target | log2 fold change [1] | log2 fold change [2] | log2 fold change [3] | log2 fold change [4] | log2 fold change [5] | log2 fold change [6] | log2 fold change [7] | log2 fold change [8] | log2 fold change [9] | log2 fold change [10] |
| --- | --- | --- | --- | --- | --- | --- | --- | --- | --- | --- |
| AP1G2 (UniProt O75843) | 0.04 | -0.099 | 0.068 | -0.006 | 0.036 | -0.03 | -0.015 | 0.037 | 0.056 | 0.03 |
| ABCF3 (UniProt Q9NUQ8) | 0.013 | -0.172 | 0.029 | -0.01 | -0.01 | -0.031 | 0.11 | 0.004 | -0.003 | -0.006 |
| ARAF (UniProt P10398) | 0.036 | -0.08 | 0.019 | -0.039 | -0.105 | 0.307 (active) | 0.093 | -0.048 | 0.007 | 0.019 |
| APOB (UniProt P04114) | -0.078 | 0.099 | -0.021 | -0.04 | 0.264 | -0.008 | 0.003 | -0.024 | 0.023 | 0.014 |
| APEX1 (UniProt P27695) | 0.13 | -0.07 | 0.006 | 0.023 | 0.038 | -0.024 | 0.076 | 0 | -0.019 | -0.064 |
| ARL8A (UniProt Q96BM9) | 0.082 | 0.043 | 0.06 | 0.019 | 0.204 | -0.048 | -0.03 | -0.186 | 0.027 | 0.013 |
| AIMP1 isoform 2 (UniProt Q12904) | 0.056 | -0.118 | 0.01 | 0.018 | 0.028 | -0.005 | 0.11 | 0.004 | -0.009 | -0.029 |
| AIMP2 (UniProt Q13155) | 0.037 | -0.11 | 0.006 | -0.01 | -0.007 | -0.02 | 0.093 | 0.011 | -0.028 | -0.088 |
| AKR1C3 (UniProt P42330) | 0.026 | 0.073 | -0.052 | 0.017 | -0.211 | -0.026 | 0.022 | 0.056 | 0.028 | -0.003 |
| ARMCX3 (UniProt Q9UH62) | 0.022 | -0.061 | -0.018 | 0.017 | 0.026 | -0.006 | 0.015 | 0.055 | 0.042 | -0.053 |
| AGL (UniProt P35573) | 0.046 | -0.099 | 0.014 | 0.024 | -0.002 | 0.008 | 0.178 | -0.004 | -0.012 | -0.007 |
| AKT2 (UniProt P31751) | 0.001 | -0.061 | 0.036 | -0.013 | -0.064 | 0.028 | 0.037 | 0.003 | -0.005 | -0.013 |
| ARHGAP21 (UniProt Q5T5U3) | 0.032 | 0.008 | 0.03 | 0.015 | 0.056 | 0.079 | 0.101 | -0.023 | -0.007 | -0.095 |
| ACIN1 isoform 5 (UniProt Q9UKV3) | -0.038 | 0.039 | -0.034 | -0.009 | 0.053 | -0.004 | -0.01 | 0.032 | -0.003 | 0.001 |
| ANXA5 (UniProt P08758) | 0.04 | 0 | -0.023 | -0.002 | -0.067 | -0.016 | 0.049 | 0.052 | -0.009 | 0.049 |
| AIP (UniProt O00170) | 0.164 | 0.003 | 0.037 | 0.004 | 0.015 | -0.008 | 0.043 | -0.039 | -0.002 | -0.032 |
| ANKRD52 (UniProt Q8NB46) | -0.002 | -0.132 | -0.003 | 0.076 | 0.014 | 0.047 | 0.11 | 0.005 | 0 | 0.039 |
| ASCC2 (UniProt Q9H1I8) | -0.009 | -0.105 | 0.002 | 0 | -0.003 | 0.007 | 0.037 | -0.014 | 0.016 | -0.057 |
| AARS2 (UniProt Q5JTZ9) | 0.064 | -0.093 | -0.011 | -0.05 | -0.017 | 0.006 | 0.106 | 0.02 | -0.119 | -0.02 |
| ABL2 (UniProt P42684) | 0.007 | -0.04 | 0.082 | 0.066 | -0.108 | 0.092 | -0.068 | -0.123 | -0.009 | -0.176 |
| AIFM2 (UniProt Q9BRQ8) | -0.032 | 0.044 | 0.114 | 0.045 | 0.099 | 0.024 | 0.107 | -0.032 | -0.034 | 0.038 |
| ADAMTS5 (UniProt Q9UNA0) | -0.33 | 0.149 | 0.105 | -0.052 | 0.278 | -0.134 | -0.012 | 0.073 | 0.109 | -0.093 |
| AMDHD2 isoform 3 (UniProt Q9Y303) | -0.016 | 0 | 0.018 | 0.014 | 0.018 | -0.028 | 0.1 | 0.023 | -0.013 | 0.034 |
| AFF4 (UniProt Q9UHB7) | -0.235 | -0.086 | -0.046 | 0.077 | 0.018 | 0.011 | -0.027 | -0.022 | 0.015 | 0.013 |
| ALG8 (UniProt Q9BVK2) | 0.004 | -0.118 | -0.007 | 0.001 | -0.012 | 0.04 | -0.09 | 0.076 | -0.019 | 0.103 |
| AMD1 (UniProt P17707) | -0.039 | -0.084 | 0.071 | -0.003 | 0.008 | -0.08 | -0.107 | 0.027 | 0.261 | 0.041 |
| ACAT1 (UniProt P24752) | 0.018 | -0.136 | 0.001 | -0.027 | 0.05 | -0.033 | 0.04 | 0 | -0.006 | -0.06 |
| ACSL1 (UniProt P33121) | 0.02 | -0.169 | 0.001 | 0.096 | -0.062 | 0.007 | -0.052 | 0.057 | -0.08 | -0.036 |
| AGO4 (UniProt Q9HCK5) | -0.013 | -0.003 | 0.003 | -0.027 | -0.214 (active) | 0.025 | -0.092 | -0.008 | 0.037 | -0.015 |
| ANXA11 (UniProt P50995) | -0.025 | 0.017 | 0.009 | -0.012 | -0.019 | -0.004 | 0.027 | 0.015 | -0.015 | -0.014 |
